Hits are enriched below; roughly 7.8% of the tested compounds scored in any of these assays.
MARV entry inh: inhibitors of Marburg virus binding or cell entry; Marburg virus pseudotyped entry inhibition, cell reporter; Potency, µM (top dose mostly 37.8 µM), most hits filed as inhibitors; 1.8% of 300,000 active; AID 540276; calls by dose curve; tested in HEK293 cells
LASV entry inh: blocks Lassa virus binding to or entry into cells. Lassa virus pseudotype entry inhibition, cell reporter. Potency, µM (titrated, usually from 37.9 µM), actives largely listed as inhibitors. 1.2% of 300,000 active. AID 540256; calls by dose curve; tested in HEK293 cells; note: nearly all actives have a fitted effect of over 50% in size
VACV mCherry inh: inhibitors of vaccinia virus infection (mCherry reporter signal) | Vaccinia virus mCherry reporter infection, fluorescence | Potency, µM (top dose mostly 36.5 µM), hits mostly inhibitors | 0.63% of 310,000 active | AID 720579; calls by dose curve; tested in A549 cells; note: nearly all actives have a fitted effect of over 35% in size
Vaccinia Venus: inhibitors of vaccinia virus (Venus reporter). Vaccinia virus Venus reporter expression, fluorescence. Potency, µM (doses to about 36.5 µM), most hits filed as inhibitors. 0.46% of 330,000 active; calls by dose curve; tested in A549 cells; note: nearly all actives have a fitted effect of over 30% in size
HCV inh: inhibitors of hepatitis C virus infection; Huh7.5.1 HCVcc-Cre infection, luciferase reporter, 44 h; Potency, µM (series often up to 41.8 µM), usual class: inhibitors; 3.4% of 340,000 active; active = well fitted inhibition curve with a large enough effect; inconclusive = small, poorly fitted or top-dose-only effect, or another doubt; inactive = no such curve, though single readings can be large or run the other way
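A cell-based infection assay in which seeded cells (1,000 per well) receive test compound after 4 h, are inoculated with HCVcc-Cre at approximately 0.5 moi, and are incubated 44 h before luminescence detection.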
HCMV inh: inhibitors of human cytomegalovirus; HFF cells, HCMV-luciferase reporter, 72 h; stronger effect = lower value; activity change, negative = inhibition, % at 57.5 µM; 4.5% of 410,000 active; in the data active = activity change below about -60%; inconclusive = no clear call, values can overlap the other calls; inactive = above about -39%
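Inhibition of viral replication was scored as loss of reporter luminescence in HFFs infected with HCMV-luciferase (MOI 1 PFU/cell) for 72 h; compounds tested at 2 doses, normalized to buffer and Salinomycin controls.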
Hits are given with their value; i = inactive; ? = inconclusive; nt = no result shown; ! = not confirmed by another sample; [ ] = another dose, or the depositor's remark.

SMILES	MARV entry inh	LASV entry inh	VACV mCherry inh	Vaccinia Venus	HCV inh	HCMV inh
Cc1sc2ncnc(N3CCC(C(=O)N(C)CC(=O)Nc4cccc(F)c4)CC3)c2c1C	nt	nt	?	?	nt	-88
COc1ccc(C2=C(C)C(=O)N(Cc3ccc(C(=O)Nc4cccc(F)c4)cc3)S2(=O)=O)cc1	nt	i	i	i	nt	i
COc1cccc(CNCCSc2nnnn2C)c1OCc1ccc(Cl)cc1	10µM	i	i	i	nt	?
O=C1C2C3C=CC(CC3)C2C(=O)N1c1ccccc1F (stereo not given)	i	i	?	i	i	-63
CC(C)C(=O)N[C@@H]1CCCN1C(=O)C=Cc1ccccc1	i	i	nt	nt	nt	nt
Cc1c(C(=O)NNC(=O)c2ccccc2O)oc2ccc(Br)cc12	i	?	i	i	i	i
CC(C)C[C@H]1CN([C@@H](Cc2ccccc2)CN2CCC[C@H]2CN2C(=O)C(=O)NC[C@@H]2Cc2ccc(O)cc2)C(=O)C(=O)N1CC1CCCCCC1	nt	nt	i	i	nt	-87
CCOc1cc(/C=N/NC(=O)c2cccc([N+](=O)[O-])c2)ccc1OS(=O)(=O)c1ccccc1	?	?	nt	nt	8.91µM	i
S=C1SCN(Cc2ccco2)CN1Cc1ccco1	?	?	?	i	14µM	-99
O=C(NCc1ccc2c(c1)OCO2)c1nc(S(=O)(=O)Cc2ccccc2F)ncc1Cl	nt	nt	nt	nt	i	-80.1
Cn1cnc([N+](=O)[O-])c1S(=O)(=O)Oc1ccc(Cl)cc1	11µM	?	?	i	?	i
O=C(CCC1N=C2c3ccccc3N=C(SCc3ccc(Cl)cc3)N2C1=O)NCc1cccs1 (stereo not given)	nt	?	i	i	nt	i
Cc1ccc(C(=O)Nc2ccc3ncccc3c2)cc1	?	?	i	i	i	-64
FC(F)(F)c1cc(Cl)c2nc(-c3ccco3)c(Cc3ccccc3C(F)(F)F)n2c1	nt	nt	i	i	nt	-66.0
CCn1c(=O)c2sccc2n2c(CCCC(=O)N3CCN(c4ccccc4OC)CC3)nnc12	nt	i	i	i	nt	?
O=C(c1cccs1)N(Cc1nc2sc3c(c2c(=O)[nH]1)CCCC3)C1CCCC1	?	3.55µM	12.6µM	i	?	-71.2
Cc1cccc(Nc2nc(N)nc(CCl)n2)c1C	?	?	?	?	i	-96
CCOc1ccc(Nc2nc(N)nc(CCl)n2)cc1	?	?	?	?	0.56µM	-96
CCCS(=O)(=O)c1nc(S(=O)(=O)c2ccc(C)cc2)c(NCC(C)C)s1	i	i	i	i	nt	i
O=C(Nc1ccccc1)Nc1ccc2c(c1)CCC2	nt	nt	nt	nt	i	i
Cc1ccccc1OCC(=O)NCC(=O)OCC(=O)c1ccc2c(c1)CCCC2	nt	nt	i	i	nt	nt
CCN(CC(=O)Nc1ccc(OC)cc1)C(=O)c1ccccc1Sc1ccccc1C#N	?	i	?	i	22µM	i
CC(=O)n1cc(-c2ccncc2)c2ccccc21	nt	nt	i	i	10µM	-93.6
CCOc1ccc(CNC(=O)CCCn2nc(CC)n3c(cc4occc43)c2=O)cc1	nt	nt	nt	nt	?	-60
CCOC(=O)N1CCC(NC(=O)C2CCN(c3nc(-c4ccc(OC)cc4)no3)CC2)CC1	i	i	nt	nt	?	-65
SMILES	MARV entry inh	LASV entry inh	VACV mCherry inh	Vaccinia Venus	HCV inh	HCMV inh
CN(CC1CCCO1)S(=O)(=O)c1ccc(C(=O)Nc2nc(-c3ccccn3)cs2)cc1 (stereo not given)	?	?	?	?	4.5µM	nt
COCCCNC(=O)c1c(-c2ccccc2)c(-c2ccccc2)nn(C)c1=O	i	i	i	i	nt	?
CCn1c(=O)c2cc(C(=O)NCCN(C)C)sc2c2ccccc21	7.1µM	?	i	?	10µM	i
COc1cc(=O)n2c(c1C(=O)N(C)Cc1nonc1C)CCN(Cc1c(F)cccc1F)CC2	nt	nt	i	i	nt	nt
CN(CC(=O)Nc1ccc(Cl)c(C(F)(F)F)c1)C(=O)C1CCN(C(=O)c2ccc(Cl)cc2)CC1	nt	nt	nt	nt	11µM	i
CCOC(=O)CSc1nc2cc3c(cc2c(=O)n1Cc1ccc(C(=O)NCCc2ccc(OC)c(OC)c2)cc1)OCO3	nt	i	i	i	nt	i
COc1cc(C(=O)NC(=S)N(CCc2ccccc2)CCc2ccccc2)cc(OC)c1OC	3.2µM	?	i	i	?	i
CC(C)N1C(=O)CC[C@@H](S(=O)(=O)c2ccccc2)[C@@H]1c1ccccc1	nt	nt	nt	nt	nt	i
COc1ccc(Cl)cc1NC(=O)C(C)N1CCN(c2ccccn2)CC1 (stereo not given)	nt	nt	nt	nt	?	-74
CCNc1nn2ccccc2c1/C=C(\C#N)C(=O)OCC	nt	nt	i	i	10µM	i
C[C@@H]1CC2=CCCC2[C@]2(O1)C(=O)N(Cc1ccc(Br)cc1)c1cccc(Br)c12 (stereo not given in full)	i	?	nt	nt	nt	nt
Cc1cc(N[C@@H](CC(C)C)C(=O)O)nc(Cc2ccccc2)n1	i	nt	nt	nt	nt	nt
Cc1ccc(-c2noc(CNC(=O)c3ccc(C)c(Cl)c3)n2)cc1	?	i	i	i	nt	i
Cc1ccc(S(=O)(=O)N2C[C@@H]3CCCC[C@@H]3[C@@H](C)[C@H]2c2cn(Cc3ccccc3)c3ncccc23)cc1	nt	nt	?	?	?	-86.3
Cc1cc(F)ccc1-n1nnc(C(N)=O)c1C	i	i	i	i	nt	i
Cc1ccc(Sc2ccc(/C=N/O)cc2[N+](=O)[O-])cc1	?	?	?	?	11µM	i
CCn1cnc2cc(NCc3nc4ccccc4n3C)ccc21	?	?	i	i	i	i
O=C(Nc1ccccc1F)c1ccc(Cn2nc(N3CCN(c4ccccc4)CC3)ccc2=O)o1	nt	?	?	i	nt	?
CCOc1cccc(C2C=C(c3ccc4c(c3)OCO4)NC(c3ccc(F)cc3)N2)c1O (stereo not given)	nt	nt	i	i	nt	nt
Clc1ccc(CNc2ccc(N3CCN(Cc4ccccc4)CC3)cc2)cc1	?	?	i	i	10µM	i
CC(C)(C)c1ccc(-c2n[nH]c(=S)n2C2CCCC2)cc1	?	?	nt	nt	?	-90.9
CCOC(=O)c1c(CN2CCN(C)CC2)n(-c2ccccc2)c2cc(Br)c(O)cc12	nt	nt	nt	nt	14µM	i
COC(=O)c1ccc(C2NC(=S)N(c3ccccc3)C(C)=C2C(=O)Nc2ccccc2OC)cc1 (stereo not given)	?	6.51µM	nt	nt	?	i
CCc1ccc2oc(C(=O)Nc3nc(-c4ccc(F)cc4)ns3)c(C)c2c1	i	?	i	i	nt	i
CCOC(=O)c1ccc(NC(=O)CC2C(=O)N(c3ccc(C)cc3)C(=O)N2C2CCCC2)cc1 (stereo not given)	nt	?	i	i	nt	i
SMILES	MARV entry inh	LASV entry inh	VACV mCherry inh	Vaccinia Venus	HCV inh	HCMV inh
COc1ccc(Cn2c(C(=O)O)c(CNCc3cccs3)c3ccc(C)cc32)cc1	nt	?	i	i	nt	-66
CCN(CC)CCN(C(=O)c1ccc(CN2CCCCC2)o1)C(C(=O)NC1CCCCC1)c1ccc(F)cc1 (stereo not given)	5.01µM	i	i	i	?	i
O=C(/C=C/c1ccccc1)c1c[nH]c2ccccc12	nt	nt	i[7.34 µM]	i[7.34 µM]	i	i
CCOC(=O)OC[C@H]1O[C@H](c2cc(C)cc(C)c2)C=C[C@H]1OC(=O)OCC	i	nt	nt	nt	nt	nt
CC(C)NC(=O)NC(=O)COC(=O)c1ccccc1O	i	i	i	i	i	i
CCC(C)NC(=O)c1ccccc1NC(=O)C1CCN(S(=O)(=O)Cc2ccccc2)CC1 (stereo not given)	i	i	i	i	nt	i
CC(C)C[C@H]1CNC(=S)N1C[C@H]1CCCN1C[C@H](Cc1ccc(O)cc1)N1C[C@H](CC(C)C)N(CC2CCCCCC2)C1=S	nt	nt	i	i	nt	?
COc1cc(C2NC(=O)NC(C)=C2C(=O)Nc2cc(C)cc(C)c2)ccc1O (stereo not given)	i	i	i	i	nt	i
